Assay outcomes from PubChem.
Hits are enriched below; roughly 0.9% of the tested compounds scored in any of these assays.
BLM helicase inh – blocks DNA unwinding by human BLM helicase. AID 2528. 350,000 compounds, 0.2% hits. recombinant BLM DNA unwinding, fluorescence dequenching. Potency, µM (highest dose often 56.1 µM), for the others: top-dose activity change, negative = inhibition, most hits filed as inhibitors. P54132;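 further: plate controls were vehicle for no effect and no enzyme for full effect; nearly all actives have a fitted effect of over 35% in size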
APEX1 inh – APE1 (human) endonuclease inhibition | recombinant APE1, TAMRA/BHQ-2 abasic DNA cleavage fluorescence | Potency, µM (series often up to 65.8 µM), without a hit: at the top dose activity change, negative = inhibition, most hits filed as inhibitors | 350,000 compounds, 0.35% hits;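 further: plate controls were vehicle for no effect and reference inhibitor for full effect; nearly all actives have a fitted effect of over 55% in size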
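Quantitative HTS: incision of a TAMRA/BHQ-2 double-stranded substrate bearing a tetrahydrofuran abasic site by 0.75 nM APE1 raises fluorescence. Substrate 50 nM final, added after 15 min compound preincubation at room temperature; progress as third-minus-first kinetic read difference.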
KAT2A inh – inhibitors of human GCN5L2 histone acetyltransferase; Q92830; AID 504327; 390,000 compounds, 0.21% hits; GCN5L2 HAT assay, ThioGlo1 CoA-SH fluorescence; Potency, µM (doses to about 58.9 µM), for inactives: top-dose activity change, negative = inhibition, hits mostly inhibitors
Target sequence (Q92830 whole entry, looked up): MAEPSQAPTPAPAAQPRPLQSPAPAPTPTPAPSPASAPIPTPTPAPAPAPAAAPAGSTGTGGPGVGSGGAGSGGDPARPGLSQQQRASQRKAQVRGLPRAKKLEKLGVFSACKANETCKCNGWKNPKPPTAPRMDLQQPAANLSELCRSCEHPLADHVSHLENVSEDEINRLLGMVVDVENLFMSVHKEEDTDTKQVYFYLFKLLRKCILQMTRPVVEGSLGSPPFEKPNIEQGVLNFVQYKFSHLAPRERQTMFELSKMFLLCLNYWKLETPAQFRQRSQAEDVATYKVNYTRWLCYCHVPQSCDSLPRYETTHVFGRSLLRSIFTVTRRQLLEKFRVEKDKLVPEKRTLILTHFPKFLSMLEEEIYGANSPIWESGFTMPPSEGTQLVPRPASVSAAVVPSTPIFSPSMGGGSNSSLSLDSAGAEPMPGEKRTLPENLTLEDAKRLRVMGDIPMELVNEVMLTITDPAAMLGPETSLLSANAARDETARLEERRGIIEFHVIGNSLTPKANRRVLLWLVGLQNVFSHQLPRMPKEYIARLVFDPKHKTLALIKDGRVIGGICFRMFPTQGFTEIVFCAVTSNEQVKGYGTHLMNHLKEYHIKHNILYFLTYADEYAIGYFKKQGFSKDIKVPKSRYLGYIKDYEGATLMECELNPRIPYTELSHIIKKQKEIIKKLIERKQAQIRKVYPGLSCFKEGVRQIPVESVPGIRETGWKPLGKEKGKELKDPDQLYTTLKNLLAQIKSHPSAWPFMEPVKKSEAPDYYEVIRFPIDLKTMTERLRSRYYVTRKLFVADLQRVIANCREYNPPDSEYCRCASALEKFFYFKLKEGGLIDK
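Compounds, pin-transferred from DMSO stocks, meet 20nM GCN5L2 for 15 min before the reaction begins with H3(1-25) peptide (75uM) and acetyl-CoA (70uM). Thiol-reactive ThioGlo1 reports CoA release over 20 min at room temperature.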
LMNA splice mod – modulators of lamin A splicing; HeLa LMNA splicing GFP/RFP minigene ratio, 48 h; Potency, µM (titrated, usually from 46.1 µM), inactives show top-dose ratio change, negative = inhibition, actives largely listed as inhibitors; 200,000 compounds, 0.01% hits; AID 1487; active means well fitted inhibition curve with a large enough effect in the signal ratio, with a control signal flat, not every such curve was filed as active; inconclusive means small, poorly fitted or top-dose-only effect, or effect the other way, or a change in a side signal; the % refers to the signal ratio
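Read-out is the ratio of GFP to DsRed2 object intensity, acquired by 488 nm laser-scanning cytometry on HeLa lamin A-EGFP minigene reporter cells. Compound incubation 48 hrs at 37 °C in Opti-MEM with 2% FBS; DMSO 0.5% final.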
TDP1 block – TDP1 (human) enzyme inhibition; Q9NUW8; 350,000 compounds, 0.28% hits; Potency, µM (series often up to 130 µM), for inactives: at the highest dose activity change, negative = inhibition, hits mostly inhibitors; recombinant TDP1, AlphaScreen DNA substrate cleavage; AID 485290; further: nearly all actives have a fitted effect of over 40% in size
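Here, a 5' biotin and 3' phosphotyrosine-FITC DNA oligonucleotide reports Tdp1 activity: intact substrate bridges AlphaScreen beads, while cleavage leaves a 3' phosphate and drops signal. All incubations at room temperature.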
RECQ1 inh-1 – blocks DNA unwinding by human RECQ1; P46063; RECQ1 DNA unwinding, red fluorescence kinetic read; Potency, µM (top dose mostly 57.3 µM), inactives show top-dose activity, negative = inhibition, actives largely listed as inhibitors; 240,000 compounds, 0.54% hits;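 further: plate controls were vehicle for no effect and no enzyme for full effect; nearly all actives have a fitted effect of over 30% in size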
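RECQ1T1 50 nM; forked duplex (20 bp + 30-nt ss tails) 200 nM, ATP 2 mM final; pH 8.0, 2 mM MgCl2, 2.5 ug/ml poly(dI-dC); 15 min compound preincubation; discontinuous kinetic read over 2 h at RT.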
RECQ1 inh conf – confirmation of human RECQ1 helicase inhibitors. shares compounds with RECQ1 inh-1. Potency, µM (series often up to 229 µM), for the others: top-dose activity change, negative = inhibition, hits mostly inhibitors. AID 2708. 610 compounds, 28% hits. RECQ1 helicase DNA unwinding, fluorescence; further: nearly all actives have a fitted effect of over 45% in size
RECQ1 ADP FP – ADP displacement flagged in RECQ1 inhibitor counter-screen | shares compounds with RECQ1 inh-1 | ADP fluorescence polarization displacement counterscreen | Potency, µM (series often up to 228 µM), for inactives: at the highest dose activity change, negative = inhibition, actives largely listed as inhibitors | 530 compounds, 27% hits; further: nearly all actives have a fitted effect of over 45% in size
RECQ1 inh-2 – RECQ1 helicase inhibition confirmed, round 2; shares compounds with RECQ1 inh-1; recombinant RECQ1 DNA unwinding, red fluorescence; Potency, µM (series often up to 119 µM), for inactives: top-dose activity, negative = inhibition, actives largely listed as inhibitors; 1,100 compounds, 15% hits; further: nearly all actives have a fitted effect of over 50% in size
The depositor's hits bear a star; [ ] = another dose, or the depositor's remark. Unless noted, the call rests on the fitted dose curve; in most records, active means well fitted curve in the direction sought with a large enough effect; inconclusive means small, poorly fitted or top-dose-only effect, or another doubt; inactive means no such curve, though single readings can be large; an effect the other way counts as inactive or inconclusive. Unless noted, on the % scale 0 is the no-effect control and ±100 the full control effect; potency means the concentration at half of the fitted maximal effect.

How did CC1(C(=O)O)NCCc2cc(O)c(O)cc21 (configuration not stated) do in these assays?
APEX1 inh: 5.62µM*; KAT2A inh: -14.9%; RECQ1 inh-1: 6.31µM*; RECQ1 inh conf: inconclusive; RECQ1 ADP FP: 3.16µM*

How did Cc1ccc(Sc2ccc(/C=C3/C(=O)NN(c4ccccc4)C3=O)o2)cc1 do in these assays?
BLM helicase inh: -7.9%; APEX1 inh: 1.9%; KAT2A inh: -21.3%; TDP1 block: 7.5%; RECQ1 inh-1: -22.1%

Results for N#Cc1ccccc1-c1cncnc1NCc1cccnc1 ?
BLM helicase inh: 7.0%; APEX1 inh: -2.2%; KAT2A inh: -21.6%; LMNA splice mod: -8.1%; RECQ1 inh-1: inactive

What do the screens show for `c1ccc(Cn2nnc3c(N4CCCCCC4)ncnc32)cc1`?
BLM helicase inh: 1.1%; APEX1 inh: 7.6%; KAT2A inh: -7.5%; LMNA splice mod: inconclusive; TDP1 block: -2.2%; RECQ1 inh-1: inconclusive; RECQ1 inh-2: -11.6%

Results for O=C(CSc1nc2ccccc2[nH]1)N1c2ccccc2Sc2ccccc21 ?
BLM helicase inh: -6.9%; APEX1 inh: inconclusive; KAT2A inh: -6.9%; LMNA splice mod: inconclusive; TDP1 block: 0.0%; RECQ1 inh-1: inconclusive; RECQ1 inh-2: inconclusive

Results for Cc1nn(CCc2nc(-c3ccco3)cs2)c2[nH]c(=O)cc(C(F)(F)F)c12 ?
BLM helicase inh: inconclusive; APEX1 inh: inconclusive; KAT2A inh: -19.7%; LMNA splice mod: 7.2%; TDP1 block: inconclusive; RECQ1 inh-1: 14.1µM*; RECQ1 inh conf: inconclusive; RECQ1 ADP FP: inconclusive; RECQ1 inh-2: inconclusive

What do the screens show for `O=C(CC1C(=O)NCCN1Cc1ccc(-c2ccccc2)cc1)NCCOc1cccnc1` (configuration not stated)?
BLM helicase inh: 1.3%; APEX1 inh: -6.9%; KAT2A inh: -2.5%; TDP1 block: 6.0%; RECQ1 inh-1: inconclusive; RECQ1 inh-2: -14.1%

How did COC(=O)C1=C[C@@H](C(=O)OC)C2C3=C(C(=O)[C@]2(CC(C)C)NC(=O)c2ccccc2)[C@H](C)n2c(=O)n(C)c(=O)n2[C@@H]3C1 (some centres not stated) do in these assays?
BLM helicase inh: 1.7%; APEX1 inh: inconclusive; TDP1 block: 7.9%; RECQ1 inh-1: 5.9%

What do the screens show for `C=CC[N+]1([C@H]2C[C@H]3[C@@H]4CC[C@H]5C[C@H](O)[C@@H](N6CCOCC6)C[C@]5(C)[C@H]4CC[C@]3(C)[C@H]2OC(C)=O)CCCC1`?
BLM helicase inh: 48.7%; KAT2A inh: 1.0%

Results for C=CCn1c(=O)c(C#N)cc2c(=O)n3ccccc3nc21 ?
BLM helicase inh: -9.3%; APEX1 inh: 9.8%; KAT2A inh: 2.0%; LMNA splice mod: 5.7%; TDP1 block: -1.0%; RECQ1 inh-1: inconclusive; RECQ1 inh-2: -16.0%

Results for C=CCCN(Cc1ccc(OC)cc1)S(=O)(=O)c1ccccc1Br ?
BLM helicase inh: -9.6%; APEX1 inh: -6.0%; TDP1 block: -12.7%; RECQ1 inh-1: inactive

How did Cc1ccc(S(=O)(=O)NCC(=O)N(CC(=O)NCC2CCCO2)Cc2ccco2)cc1 (configuration not stated) do in these assays?
BLM helicase inh: -27.6%; APEX1 inh: inconclusive; KAT2A inh: 4.6%; LMNA splice mod: -1.4%[46 µM]; TDP1 block: -8.3%; RECQ1 inh-1: 22.4µM*; RECQ1 inh-2: -14.0%

How did CC(=O)OC1CCC2(C)C(COc3ccc4ccc(=O)oc4c3)C(C)(O)CCC2C1(C)C (configuration not stated) do in these assays?
BLM helicase inh: -10.6%; APEX1 inh: 11.1%; KAT2A inh: -9.2%; LMNA splice mod: inconclusive; TDP1 block: -1.0%; RECQ1 inh-1: inconclusive; RECQ1 inh-2: -22.8%

Results for Cc1ccccc1OCCCCc1c(C)n[nH]c1C ?
BLM helicase inh: -2.6%; APEX1 inh: -0.8%; KAT2A inh: -3.4%; LMNA splice mod: inconclusive; TDP1 block: 5.9%; RECQ1 inh-1: inconclusive; RECQ1 inh-2: -13.9%

What do the screens show for `Oc1ccc(COc2ccccc2Cl)c2cccnc12`?
TDP1 block: 2.7%

What do the screens show for `CC1=CN2C(=N)/C(=C/c3ccc([N+](=O)[O-])o3)C(=O)N=C2S1`?
BLM helicase inh: -17.8%; APEX1 inh: inconclusive; KAT2A inh: 24.4%; LMNA splice mod: inconclusive; TDP1 block: 2.6%; RECQ1 inh-1: 28.2µM*; RECQ1 inh-2: inconclusive

How did Cc1ccccc1NC(=O)CSc1nc(N)c2c3c(sc2n1)CSC(C)(C)C3 do in these assays?
BLM helicase inh: -5.7%; APEX1 inh: -1.7%; KAT2A inh: -12.0%; LMNA splice mod: inconclusive; TDP1 block: 2.7%; RECQ1 inh-1: 22.4µM*; RECQ1 inh-2: -18.4%

What do the screens show for `CNc1ccc(Br)cc(C(=O)/C=C/c2ccc(OC)cc2)c1=O`?
BLM helicase inh: inconclusive; APEX1 inh: inconclusive; KAT2A inh: -9.0%; LMNA splice mod: 1.6%; TDP1 block: -10.5%; RECQ1 inh-1: inconclusive; RECQ1 inh-2: -12.8%

What do the screens show for `Nc1c(S(=O)(=O)O)cc(Nc2cccc3ccccc23)c2c1C(=O)c1ccccc1C2=O`?
BLM helicase inh: inconclusive; APEX1 inh: inconclusive; KAT2A inh: 12.6µM*; TDP1 block: 26.6%; RECQ1 inh-1: 22.4µM*; RECQ1 inh-2: inconclusive

How did CN1CCc2sc(NC(=O)Cc3ccccc3)c(C(=O)Nc3ccc(Cl)cc3)c2C1 do in these assays?
TDP1 block: -5.6%
